Screening results: PubChem BioAssay, Sanford-Burnham Center for Chemical Genomics
Hits are enriched below; roughly 4% of the tested compounds scored in any of these assays.
TIM10 inh: growth inhibitors of TIM10 yeast strain; S. cerevisiae TIM10 strain growth, BacTiter-Glo luminescence, 24 h; inhibition, % at 10 µM; 330,000 compounds, 1.4% hits; AID 463195;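 active means inhibition of 40% or more at the single tested concentration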;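 further: wild-type TIM10 isogenic control strain grown at permissive 25 °C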
NALP3 yeast inh: blocks the NALP3 inflammasome reconstituted in yeast; Yeast reconstituted NLRP3/ASC/caspase-1, beta-gal luminescence, 24 h; inhibition, % at 10 µM; 330,000 compounds, 0.39% hits;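 active means inhibition of 50% or more; inactive means inhibition below 50%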;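 further: plate controls were induced DMSO wells for no effect and uninduced yeast grown without galactose for full effect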
NALP1 inh: NALP1 inhibition | S. cerevisiae NALP1/ASC/caspase-1 growth, X-gal OD620, 72 h | inhibition, % at 10 µM | 280,000 compounds, 0.61% hits | AID 2071; in the data active means inhibition mostly above about 24%, no sharp cut-off; inactive means mostly below about 32%
tim23-1 inh: tim23-1 yeast growth inhibition | AID 463212 | 330,000 compounds, 1.3% hits | S. cerevisiae tim23-1 growth, BacTiter-Glo luminescence, 24 h | inhibition, % at 20 µM;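 active means growth inhibition of the mutant yeast at or above 50%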;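 further: temperature-sensitive mutant grown at 25 °C; plate controls were DMSO-treated mutant yeast for no effect and medium wells lacking yeast for full effect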
tim10-1 inh: tim10-1 yeast growth inhibition; 330,000 compounds, 2.2% hits; inhibition, % at 20 µM; S. cerevisiae tim10-1 ts strain growth, BacTiter-Glo, 24 h;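 active means inhibition of at least 40%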;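 further: mutant grown at 25 °C; 0% = DMSO wells with yeast and 100% = wells holding no yeast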
The depositor's hits bear a star; nt = not tested or not shown.

SMILES | TIM10 inh | NALP3 yeast inh | NALP1 inh | tim23-1 inh | tim10-1 inh
Cc1cc(O)c(C(C)C)cc1N=Nc1ccccc1C(=O)O | 11.1 | 14.9 | 37.6* | 12.4 | 22.0
Cc1nn(-c2ccccc2Cl)c(Cl)c1/C=N/Nc1nc2ccccc2s1 | 8.8 | -5.6 | 32.5 | 12.0 | 6.3
NC(=O)c1c(NC(=O)CN2C(=O)NC(Cc3ccccc3)C2=O)sc2c1CCC2 (centres undefined) | -0.7 | 0.9 | 41.9* | 5.7 | 8.2
COc1cc(OC)c(C2=NOC(C(=O)N3CCCc4ccccc43)C2)cc1Cl (centres undefined) | 18.9 | 7.2 | 37.2* | 32.9 | 36.0
CCOCCn1ccc2c(OCC(=O)NCCc3ccc(OC)c(OC)c3)cccc2c1=O | 9.4 | 10.7 | nt | 16.4 | 16.7
CC(C(=O)OCC(=O)c1cccc([N+](=O)[O-])c1)N1C(=O)C2C3C=CC(C3)C2C1=O (centres undefined) | 10.0 | 10.3 | 10.2 | 4.7 | -7.1
CC(C)(O)C#Cc1ccc(CN2CCN(CCc3ccccc3)C(CCO)C2)s1 (centres undefined) | 4.5 | 2.2 | -8.1 | 9.2 | 13.1
COc1cc(OC)cc(C(=O)NCC2CCCN(C(=O)c3oc(C)cc3C)C2)c1 (centres undefined) | 4.9 | 10.6 | -4.0 | 8.4 | 11.1
Cc1ccc(-c2ccc(/C=N/n3cnnc3)o2)cc1 | 14.2 | 14.9 | 38.6* | 3.6 | 26.7
COc1ccc2c(c1)C(=O)Cc1ccccc1O2 | 2.5 | -0.7 | nt | 42.1 | 20.3
CN(C1=C(NC(=O)c2ccccc2)C(=O)c2ccccc2C1=O)C1CCS(=O)(=O)C1 (centres undefined) | 13.5 | -12.9 | 42.6* | 14.2 | 14.4
CO/N=C(/C(=O)N[C@@H]1C(=O)N2C(C(=O)O)=CCS[C@H]12)c1cnc(N)s1 | nt | nt | 3.5 | nt | nt
Cc1ccc(CC(=O)Nc2nnc(-c3ccc(F)cc3)o2)c(C)c1 | -10.2 | 0.6 | 25.0 | 1.5 | -10.5
COc1cc(CNCCO)cc(Cl)c1OCc1ccc(Cl)cc1Cl | -47.9 | 18.8 | 38.3* | -7.8 | -47.0
CCC(C(=O)OCC(=O)N(CCOC)c1c(N)n(Cc2ccccc2)c(=O)[nH]c1=O)c1ccccc1 (centres undefined) | 11.2 | 13.4 | 33.0* | 5.5 | 6.0
COc1ccc2cc(C(=O)N3CCCC(Nc4ccc(F)cc4)C3)n(C)c2c1 (centres undefined) | -0.9 | 9.7 | 34.9* | 30.2 | 18.5
O=C(CNC(=O)c1cccc(-n2cnnn2)c1)Nc1ccc(F)c(F)c1 | 4.3 | 8.8 | nt | -1.0 | -11.2
Oc1[nH]c2ccccc2c1N=Nc1nc(Nc2ccccc2)nc(N2CCOCC2)n1 | 10.7 | 8.8 | nt | 12.7 | 17.6
O=C(NCc1cccs1)C1CCN(S(=O)(=O)c2cccc3nsnc23)CC1 | 11.0 | 8.8 | 11.6 | 14.8 | -0.4
COc1ccc(S(=O)(=O)n2[nH]c(=O)c(CCO)c2C)cc1 | 0.2 | 3.6 | 29.1* | 1.9 | -11.9
CC(NC(=O)COc1ccccc1Cl)c1ccccc1 (centres undefined) | 18.5 | 0.6 | 17.0 | 22.7 | 13.7
N#Cc1cc2c(cc1NC(=O)CCn1cnnn1)OCO2 | -4.7 | 7.1 | 35.9* | -6.3 | -6.0
COc1ccc(CN2CCNC(=O)C2CC(=O)NCCCn2cccn2)c(OC)c1 (centres undefined) | 4.7 | -9.9 | -16.7 | 2.0 | 8.1
COc1cccc(/C=N/NC(=O)C(C)Sc2ccccc2)c1 (centres undefined) | -10.6 | 21.6 | 30.4* | -11.5 | 18.2
O=C(/C=C/Nc1ccc(F)c(Cl)c1)c1ccco1 | 10.9 | 2.4 | 30.8* | 13.1 | 2.8
SMILES | TIM10 inh | NALP3 yeast inh | NALP1 inh | tim23-1 inh | tim10-1 inh
CCC(=O)c1ccc(OCC(=O)Nc2nc(-c3cccnc3)cs2)cc1 | -24.4 | 11.6 | nt | -12.0 | -11.7
O=C(Nc1ccc(Oc2cccnc2)cc1)C1CCN(Cc2ccc(F)cc2)CC1 | -0.2 | 25.2 | 15.4 | 3.9 | 28.7
CN1CCN(c2nc(C#N)cc(-c3ccccc3)n2)CC1 | -1.9 | 3.8 | 23.9* | 12.6 | 5.5
CC(C)(C)c1ccc(C(=O)NN2C(=O)CSC2=S)cc1 | 24.5 | 15.9 | -0.9 | 29.2 | 10.5
CCCN1CCN(CCCNC(=O)c2cc3c(=O)[nH]c4ccccc4c3s2)CC1 | 8.7 | 16.5 | 24.9* | 3.2 | 4.5
O=C(COc1ccc(Cl)cc1)OCC(=O)N1CCCc2ccccc21 | 17.9 | 16.3 | 23.3 | 21.7 | 23.1
O=C(O)c1ccc(NC(=O)c2cccc(NC(=O)c3cccs3)c2)cc1 | 13.4 | 13.9 | 35.5* | 1.2 | 4.4
CCOc1ccccc1C(=O)N[C@H](C(=O)Nc1cc(S(=O)(=O)N(C)C)ccc1OC)C(C)C | 19.1 | -3.3 | 23.8* | 13.8 | -6.8
CCOP(=O)(OCC)/C(=C/N1CCCCC1)NC(=O)c1ccccc1 | 2.5 | 15.5 | 34.0* | 3.9 | -0.6
CCC1Sc2ccccc2N(CC(=O)NCCC2=CCCCC2)C1=O (centres undefined) | 10.6 | 14.2 | 42.6* | 30.3 | 24.6
COCCNS(=O)(=O)c1cccn1-c1ncc(C(F)(F)F)cc1Cl | -7.1 | -9.0 | 40.2* | 5.2 | 10.4
CSc1c(C#N)sc(=S)n1-c1ccc(C)cc1 | 21.8 | -44.0 | -16.2 | 20.8 | 9.5
COc1ccc(-n2c(CCc3ccccc3)nnc2SCC(=O)NCc2ccccc2)cc1 | 19.6 | 2.6 | 11.0 | 5.4 | 30.1
Cc1ccc(NC(=O)CSC(C)c2nc3ccccc3c(=O)[nH]2)cc1 (centres undefined) | 7.6 | 5.3 | -5.2 | 4.5 | 13.4
O=C(O)C1C2C=CC(C2)C1C(=O)NCc1ccc(Cl)c(Cl)c1 (centres undefined) | -0.9 | 4.1 | 46.6* | 0.1 | 11.6
CC(C)Cc1csc(NC(=O)c2ccccc2Cl)c1C(=O)O | 5.6 | -15.0 | 12.8 | 9.5 | 12.0
c1ccc2c(c1)-c1cccc3c1c-2cc1ccccc13 | 16.1 | -4.3 | nt | 20.8 | 15.3
CCC(CC)C(=O)Nc1nnc(SCC(=O)NC(C)(C)C)s1 | -3.1 | 10.0 | 11.1 | -4.6 | 1.5
CSC[C@@H]1NC(=S)N(c2ccc(C)cc2)C1=O | 13.9 | -1.5 | 75.8* | 43.5 | 28.7
COC(=O)C1=C(C)NC(=O)NC1c1ccc(OC(=O)c2ccco2)cc1 (centres undefined) | 8.1 | -0.3 | 17.9* | 8.2 | 4.8
CCn1cc(CNC(=O)c2cc(-c3cc(OC)ccc3OC)nc3ccccc23)c(C)n1 | 6.5 | 2.9 | 9.7 | 16.3 | 24.1
CS/C(=N\S(=O)(=O)c1cccs1)Nc1ccc(F)c(Cl)c1 | 1.2 | -13.3 | 33.0 | 32.6 | 21.5
CC(C)CN(C(=O)CSc1nncs1)c1c(N)n(CC(C)C)c(=O)[nH]c1=O | -17.8 | 5.8 | 44.7* | 0.9 | -2.0
Cc1ccc(OCCCCNC2CCCCC2)c(C)c1 | 19.6 | 23.9 | 44.4* | -14.1 | 8.3
COC(=O)c1scc(C)c1N/N=C(\C)c1ccc(F)cc1 | 5.9 | 6.4 | 41.5* | -1.2 | 2.7
O=C(c1ccc([N+](=O)[O-])cc1)N(Cc1ccccc1)c1ccccn1 | 12.6 | 12.2 | 6.1 | 11.1 | 10.5
O=C(CCN1CCC(c2ccccc2)C1)c1ccccc1 (centres undefined) | -16.0 | 36.2 | 22.9* | 15.3 | 9.4
CN(CC(=O)Nc1c(Cl)cccc1Cl)C(=O)Cn1[nH]c(=O)c2ccccc2c1=O | 5.9 | 4.8 | nt | -7.4 | -6.8
Nc1nc(SCc2ccc(Cl)cc2Cl)n[nH]1 | 6.6 | 17.1 | 6.6 | 19.1 | 10.4
CCOc1ccc(NC(=S)Nc2cccc3ccccc23)cc1 | 18.4 | 20.1 | 40.5* | 12.1 | 35.8
